Reference: PubChem BioAssay (Tox21)
Inconclusive results are not listed. Activity calls are given as the source filed them. Unless noted, calls follow the shape of the full dose curve.

Tests used:
[1] = Nuclear factor erythroid 2-related factor 2/antioxidant responsive element (Nrf2/ARE) small molecule agonists: luciferase reporter gene qHTS assay in human keratinocytes (AID 1919969); also: nearly all actives have a fitted effect of over 35% in size
[2] = target: Gonadotropin-releasing hormone receptor (Homo sapiens) (UniProt P30968); experiment: Human gonadotropin-releasing hormone receptor (GnRHR) small molecule agonists, calcium flux assay in GnRHR-HEK293 cells (AID 1920063); also: nearly all actives have a fitted effect of over 35% in size
How it was run: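 Stable human GnRHR HEK293 line. 18 h plating, then calcium dye for 1 h at 37 C. Agonist-mode compound addition from DMSO stocks; fluorescence monitored 3 min.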

[3] = target: KiSS-1 receptor (Homo sapiens) (UniProt Q969F8); experiment: Human kisspeptin (KISS1R) small molecule agonists, calcium flux assay in KISS1R-HEK293 cells (AID 1920064; active = well fitted activation curve with a large enough effect in the repeat runs)
How it was run: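 After overnight (18 h) culture at 37 C/5% CO2, human KISS1R-HEK293 cells received calcium dye for 1 h, then test compound; emission at 540 nm (excitation 480 nm) was tracked for 3 min.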

[4] = G protein-coupled receptor (GPCR) small molecule agonists, calcium flux assay: HEK293 wild type cell line counter screen (AID 1920065)
How it was run: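 Following 18 h incubation at 37 C/5% CO2, plates got calcium dye for 1 h; compounds, ATP or DMSO were then pinned in and fluorescence followed kinetically (480/540 nm).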

[5] = p53 small molecule agonists, cell-based qHTS assay with human liver microsomes (AID 1963577)
How it was run: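 Compounds act here after metabolic activation: human liver microsomes and NADPH, both at 0.5 mg/mL final, were co-added to p53RE-bla cells. Incubation ran 16 h at 37 C, followed by LiveBLAzer detection.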

[6] = p53 small molecule agonists, cell-based qHTS assay with rat liver microsomes (AID 1963578)
How it was run: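 Read-out is beta-lactamase reporter fluorescence (LiveBLAzer, 2 h, room temperature, dark) in p53RE-bla cells treated 16 h at 37 C with compound, rat liver microsomes and NADPH, both 0.5 mg/mL final.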

[7] = p53 small molecule agonists, cell-based qHTS assay with human liver microsomes: qHTS cell viability counter screen (AID 1963579); also: nearly all actives have a fitted effect of over 45% in size
How it was run: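 Cells carrying the p53 response-element beta-lactamase reporter are treated for 16 h at 37 C with test compounds in the presence of human liver microsomes and NADPH (both 0.5 mg/mL final); ATP-based CellTiter-Glo luminescence then reports viability.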

[8] = p53 small molecule agonists, cell-based qHTS assay with rat liver microsomes: qHTS cell viability counter screen (AID 1963580); also: nearly all actives have a fitted effect of over 45% in size
How it was run: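 Rat liver microsome (0.5 mg/mL final) and NADPH (0.5 mg/mL final) co-incubation with compounds for 16 h at 37 C on HCT-116 p53RE-bla cells; cytotoxicity taken from intracellular ATP luminescence.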

[9] = p53 small molecule agonists, cell-based qHTS assay: qHTS cell viability counter screen (AID 1963581); also: nearly all actives have a fitted effect of over 45% in size
How it was run: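 qHTS counter screen: 16 h compound exposure at 37 C of p53RE-bla HCT-116 cells (4,000 per well, seeded 5 h prior), cell viability by ATP luminescence.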

[10] = p53 small molecule agonists, cell-based qHTS assay (AID 1963582; active = well fitted activation curve with a large enough effect in the signal ratio in the repeat runs, not every such curve was filed as active; the % refers to the signal ratio)
How it was run: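 Measured: fluorescence from cleaved LiveBLAzer substrate. System: p53RE-bla cells, 16 h compound treatment at 37 C, 2 h substrate step at room temperature.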

[11] = target: 5-hydroxytryptamine receptor 2A (Homo sapiens) (UniProt P28223); experiment: 5-hydroxytryptamine receptor 2A (HTR2A) small molecule antagonists, cell-based qHTS assay (AID 1963586); also: nearly all actives have a fitted effect of over 45% in size
How it was run: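 CHO cells stably expressing human HTR2A were plated for 18 h at 37 C, then loaded with calcium dye for 1 h. Compounds were preincubated 5 min at room temperature before DOI (4 nM solution) was added. Kinetic fluorescence was read for 3 min.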

[12] = target: 5-hydroxytryptamine receptor 2A (Homo sapiens) (UniProt P28223); experiment: 5-hydroxytryptamine receptor 2A (HTR2A) small molecule agonists, cell-based qHTS assay (AID 1963587); also: nearly all actives have a fitted effect of over 30% in size
How it was run: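 Kinetic calcium-flux fluorescence (2 min, 1 sec intervals) after compound addition in agonist mode. HTR2A-CHO cells were cultured 18 h, then dye-loaded 1 h at 37 C.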

[13] = target: Muscarinic acetylcholine receptor M1 (Homo sapiens) (UniProt P11229); experiment: Cholinergic receptor muscarinic 1 (CHRM1) small molecule antagonists, cell-based qHTS assay (AID 1963588); also: nearly all actives have a fitted effect of over 40% in size
How it was run: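 Compounds were tested at 15 concentrations in three independent runs. Dye-loaded CHRM1-CHO cells were exposed 5 min at room temperature before stimulation by acetylcholine added at 50nM. Intracellular calcium was read kinetically on FDSS for 3 min.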

[14] = target: Muscarinic acetylcholine receptor M1 (Homo sapiens) (UniProt P11229); experiment: Cholinergic receptor muscarinic 1 (CHRM1) small molecule agonists, cell-based qHTS assay (AID 1963589); also: nearly all actives have a fitted effect of over 35% in size
How it was run: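 Kinetic fluorescence (1 s intervals) of calcium-sensitive dye in human M1 CHO cells after compound addition; cells pre-incubated 18 h at 37 C/5% CO2 and dye-loaded 1 h.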

[15] = cAMP Responsive Elements (CRE) small molecule agonists, cell-based qHTS assay (AID 1963590)
How it was run: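 Test agents in DMSO were incubated 3 h at 37 C/5% CO2 with CRE-bla HEK 293T cells seeded 18 h earlier; LiveBLAzer B/G FRET substrate was added and read after 2 h at room temperature.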

[16] = cAMP Responsive Elements (CRE) small molecule antagonists, cell-based qHTS assay (AID 1963591; active = well fitted inhibition curve with a large enough effect in the signal ratio in the repeat runs, not every such curve was filed as active; the % refers to the signal ratio)
How it was run: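 Reporter line CRE-bla HEK 293T in dialyzed-FBS DMEM; cells preincubated 18 h, treated 3 h with compound plus NKH477 (0.25 uM final); LiveBLAzer FRET, 2 h RT.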

[17] = target: D(2) dopamine receptor (Homo sapiens) (UniProt P14416); experiment: Dopamine D2 receptor (DRD2) small molecule agonists, cell-based qHTS assay (AID 1963594); also: nearly all actives have a fitted effect of over 35% in size
How it was run: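 cAMP accumulation in DRD2-HEK293 cells measured by HTRF after 1 h detection; compounds added 10 min before NKH477 (200nM […]) forskolin-analogue stimulation, 30 min at room temperature, with Ro20-1724 present at 0.1 mM final.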

[18] = target: D(2) dopamine receptor (Homo sapiens) (UniProt P14416); experiment: Dopamine D2 receptor (DRD2) small molecule antagonists, cell-based qHTS assay (AID 1963595; active = well fitted inhibition curve with a large enough effect in the signal ratio in the repeat runs, with a control signal flat; the % refers to the signal ratio)
How it was run: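 DRD2-HEK293; 0.1 mM Ro20-1724; cpd 10 min RT; NKH477 200 nM + quinpirole 12 nM, 30 min RT; HTRF cAMP (cAMP-d2/anti-cAMP cryptate), 665/620 nm ratio after 1 h.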

[19] = target: Beta-2 adrenergic receptor (Homo sapiens) (UniProt P07550); experiment: Adrenergic beta2 receptor (ADRB2) small molecule antagonists, cell-based qHTS assay (AID 1963592); also: series mostly up to about 92 µM; nearly all actives have a fitted effect of over 50% in size
How it was run: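 Assay format: CHO-ADRB2 cells, 18-20hr seeding at 37C/5% CO2, then compound plus 1nM isoproterenol agonist mix for 0.5hr RT. Homogeneous time-resolved fluorescence cAMP detection after 1hr, expressed as 665/615 nm ratio.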

[20] = target: Beta-2 adrenergic receptor (Homo sapiens) (UniProt P07550); experiment: Adrenergic beta2 receptor (ADRB2) small molecule agonists, cell-based qHTS assay (AID 1963593);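 also: CHO cells stably overexpressing human ADRB2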
How it was run: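 CHO cells stably over-expressing ADRB2 were plated overnight at 37C, then dosed with compounds plus a stimulation mix containing 100uM IBMX and 25uM Ro-20-1724 for 0.5hr at room temperature. cAMP was measured by HTRF competition, 1hr.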

Measured: Potency

Chain of 5-hydroxytryptamine receptor 2A (Homo sapiens) (P28223 whole entry, looked up): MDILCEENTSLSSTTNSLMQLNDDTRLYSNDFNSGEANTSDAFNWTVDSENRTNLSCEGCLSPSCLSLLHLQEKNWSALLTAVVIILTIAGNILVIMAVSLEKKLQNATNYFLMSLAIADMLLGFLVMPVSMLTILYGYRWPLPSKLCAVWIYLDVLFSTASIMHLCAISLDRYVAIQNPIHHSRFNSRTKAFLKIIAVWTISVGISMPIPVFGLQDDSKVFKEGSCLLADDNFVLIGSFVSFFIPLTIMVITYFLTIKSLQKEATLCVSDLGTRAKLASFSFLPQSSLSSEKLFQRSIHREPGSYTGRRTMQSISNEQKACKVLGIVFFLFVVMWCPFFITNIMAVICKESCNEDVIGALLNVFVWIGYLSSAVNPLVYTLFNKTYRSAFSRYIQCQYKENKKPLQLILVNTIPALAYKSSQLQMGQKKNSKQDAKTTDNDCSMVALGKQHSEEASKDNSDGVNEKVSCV
Chain of KiSS-1 receptor (Homo sapiens) (Q969F8 whole entry, looked up): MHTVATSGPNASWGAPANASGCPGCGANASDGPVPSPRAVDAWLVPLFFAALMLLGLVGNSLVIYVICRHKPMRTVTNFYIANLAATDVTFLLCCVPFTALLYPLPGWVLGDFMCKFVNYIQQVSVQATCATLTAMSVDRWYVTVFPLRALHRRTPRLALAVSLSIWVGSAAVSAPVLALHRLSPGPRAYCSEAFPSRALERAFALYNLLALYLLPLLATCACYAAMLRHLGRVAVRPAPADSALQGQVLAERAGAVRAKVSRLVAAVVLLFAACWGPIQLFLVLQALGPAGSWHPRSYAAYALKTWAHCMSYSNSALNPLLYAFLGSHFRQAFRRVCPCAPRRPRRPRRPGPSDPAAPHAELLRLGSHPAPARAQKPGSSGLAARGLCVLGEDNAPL
Chain of Muscarinic acetylcholine receptor M1 (Homo sapiens) (P11229 whole entry, looked up): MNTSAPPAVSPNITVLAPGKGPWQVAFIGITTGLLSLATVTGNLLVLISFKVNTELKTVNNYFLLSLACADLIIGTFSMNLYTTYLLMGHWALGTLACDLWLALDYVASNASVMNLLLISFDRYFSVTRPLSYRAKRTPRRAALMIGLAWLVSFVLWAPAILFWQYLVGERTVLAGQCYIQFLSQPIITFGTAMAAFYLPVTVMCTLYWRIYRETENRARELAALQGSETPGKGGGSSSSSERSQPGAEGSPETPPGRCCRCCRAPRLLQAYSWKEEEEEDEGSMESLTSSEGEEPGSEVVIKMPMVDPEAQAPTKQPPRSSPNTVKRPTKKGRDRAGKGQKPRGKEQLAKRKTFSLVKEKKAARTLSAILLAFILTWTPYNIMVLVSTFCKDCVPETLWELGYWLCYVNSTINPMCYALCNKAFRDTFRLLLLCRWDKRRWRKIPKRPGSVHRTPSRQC
Chain of Gonadotropin-releasing hormone receptor (Homo sapiens) (P30968 whole entry, looked up): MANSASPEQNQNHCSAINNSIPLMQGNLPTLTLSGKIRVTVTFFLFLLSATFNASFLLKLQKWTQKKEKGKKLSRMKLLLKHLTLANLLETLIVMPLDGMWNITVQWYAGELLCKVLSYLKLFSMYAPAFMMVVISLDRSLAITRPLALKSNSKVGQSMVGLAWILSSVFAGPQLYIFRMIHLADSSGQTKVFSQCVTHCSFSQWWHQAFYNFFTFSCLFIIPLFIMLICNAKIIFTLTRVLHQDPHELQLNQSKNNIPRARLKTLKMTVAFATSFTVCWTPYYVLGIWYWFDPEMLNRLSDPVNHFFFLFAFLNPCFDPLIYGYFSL
Chain of D(2) dopamine receptor (Homo sapiens) (P14416 whole entry, looked up): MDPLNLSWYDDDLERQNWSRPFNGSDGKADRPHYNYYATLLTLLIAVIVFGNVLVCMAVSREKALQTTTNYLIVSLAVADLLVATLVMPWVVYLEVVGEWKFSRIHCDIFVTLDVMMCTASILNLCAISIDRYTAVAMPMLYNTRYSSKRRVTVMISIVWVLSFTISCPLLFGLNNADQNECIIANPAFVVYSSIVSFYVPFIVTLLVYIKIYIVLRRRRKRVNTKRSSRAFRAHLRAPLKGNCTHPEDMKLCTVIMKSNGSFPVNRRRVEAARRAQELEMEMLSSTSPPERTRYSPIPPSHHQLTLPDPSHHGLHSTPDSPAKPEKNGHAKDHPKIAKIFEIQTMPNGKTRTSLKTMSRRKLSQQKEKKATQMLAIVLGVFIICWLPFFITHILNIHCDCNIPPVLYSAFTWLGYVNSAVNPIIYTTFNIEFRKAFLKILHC
Chain of Beta-2 adrenergic receptor (Homo sapiens) (P07550 whole entry, looked up): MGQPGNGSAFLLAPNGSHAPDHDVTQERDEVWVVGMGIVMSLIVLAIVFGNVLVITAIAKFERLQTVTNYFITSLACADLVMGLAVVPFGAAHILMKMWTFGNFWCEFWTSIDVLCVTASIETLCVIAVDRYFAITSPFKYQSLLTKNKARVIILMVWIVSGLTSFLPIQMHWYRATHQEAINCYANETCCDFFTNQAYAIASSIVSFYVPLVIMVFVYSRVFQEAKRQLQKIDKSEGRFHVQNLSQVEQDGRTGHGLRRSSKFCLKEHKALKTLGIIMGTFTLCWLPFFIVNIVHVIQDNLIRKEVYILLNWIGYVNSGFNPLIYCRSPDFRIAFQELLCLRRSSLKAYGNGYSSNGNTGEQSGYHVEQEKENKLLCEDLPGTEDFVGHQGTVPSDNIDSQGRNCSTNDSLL

C=C(C)C(=O)NCCC[N+](C)(C)C
not listed: [19] | [20]
inactive: all other assays above

CN(CCOc1ccc(CC2SC(=O)NC2=O)cc1)c1ccccn1 (configuration not stated)
not listed: [10] | [11] | [12] | [13] | [14] | [15] | [16] | [20]
inactive: all other assays above

O=C(c1ccccc1O)c1ccccc1O
not listed: [9]
inactive: all other assays above

CCCCCCC1(C)CCC(=O)O1 (configuration not stated)
not listed: [16]
inactive: all other assays above

N#C[C@@H]1C[C@@H]2C[C@@H]2N1C(=O)[C@@H](N)C12CC3CC(CC(O)(C3)C1)C2
not listed: [18]
inactive: all other assays above

O=C(c1ccc(O)cc1O)c1ccc(O)cc1O
not listed: [10] | [12] | [15] | [19] | [20]
inactive: all other assays above
